Results on 18 compounds are retold here after PubChem BioAssay.

Test [1] deals with Wnt5a (protein binding on small-molecule microarray). The test is described as follows: small molecules binding Wnt5a protein – biophysical, small-molecule microarray, 635/667 nm fluorescence, primary screen (AID 1142).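 Further: fluorescence read at 667 nm with signal to noise per printed feature.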 Conditions: 635 nm fluorescence, higher = more signal.
Test [2] is described as follows: ATP-based viability of Huh7 replicon cells – cell-based, CellTiter-Glo luminescence, basal, 48 h, cytotoxicity control for HCV replication inhibitor project, primary screen (AID 1143).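 Further: Huh7 hepatoma cells carrying a hepatitis C replication reporter with no stimulus; test concentration not given here.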 Conditions: higher = more signal, called active from +8 up or from −8 down. On the technique in general: In antiviral work, replicon cells carry a viral genome segment that copies itself.

Test [3] in a line: Pseudomonas biofilm growth suppression – PAO1 strain, BacTiter-Glo luminescence, LB-PBS, primary screen (AID 1144). Conditions: P. aeruginosa PAO1 biofilm, 12 h, higher = more signal.
A short description of test [4]: basal CRE-LacZ reporter activity in PC12 – cell-based, unstimulated, primary screen (AID 1145). Conditions: no forskolin, luminescence, 4.5 h, higher = more signal, called active from +8 up or from −8 down.
A short description of test [5]: forskolin-driven CRE-LacZ activity in PC12 – cell-based, CRE-LacZ reporter, forskolin-stimulated, primary screen (AID 1146).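 Further: PC12 cells with 6xCRE LacZ reporter stimulated by forskolin 10 µM; beta-galactosidase reporter signal reflecting CREB driven transcription.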 Conditions: luminescence, 4.5 h, higher = more signal, called active from +8 up or from −8 down.
Test [6] addresses Streptavidin (Streptomyces avidinii) (UniProt P22629). The test is described as follows: compounds binding control protein streptavidin – biophysical, small-molecule microarray, 635/667 nm fluorescence, artefact control for SMM compound annotation, primary screen (AID 1147).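 Further: signal reflects streptavidin binding to arrayed compounds as a control protein.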 Conditions: higher = more signal.
Test [7] is described as follows: probe aInhba binding on compound microarray – biochemical, small-molecule microarray, 635/667 nm fluorescence, primary screen (AID 1148).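 Further: score merges 667nm spot fluorescence with signal-to-noise for antibody binding to printed compounds.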 Conditions: higher = more signal.
Test [8] has as its target Torsin-1A (Homo sapiens) (UniProt O14656). As to the kind of experiment: TOR1A wild-type binding on microarray – cell lysate, small-molecule microarray, lysate, 635/667 nm, primary screen (AID 1149). Conditions: COS7 hTOR1A-WT lysate, 635 nm fluorescence, higher = more signal.
Test [9] shares this target. The test is described as follows: torsin A mutant lysate binding on microarrays – cell lysate, small-molecule microarray, COS7 lysate, 635/667 nm fluorescence, primary screen (AID 1150).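 Further: score pools 667 nm emission and signal to noise measuring lysate protein binding.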 As to conditions: COS7 hTOR1A mutant lysate, 635 nm fluorescence, higher = more signal.
For test [10], the system named is Sonic hedgehog protein (Shh). The test is described as follows: Sonic hedgehog microarray binding compounds – biochemical, small-molecule microarray, 635/667 nm fluorescence, primary screen (AID 1151).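 Further: Shh protein binding to compounds spotted on small-molecule microarray slides; score combines spot fluorescence intensity with signal-to-noise across triplicate slides.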 Conditions: 635 nm fluorescence, higher = more signal.

The structures appear in SMILES notation. The source made the active and inactive calls. Unless noted, how the calls were made is not given here.

Chain of Streptavidin (Streptomyces avidinii) (P22629 whole entry, looked up): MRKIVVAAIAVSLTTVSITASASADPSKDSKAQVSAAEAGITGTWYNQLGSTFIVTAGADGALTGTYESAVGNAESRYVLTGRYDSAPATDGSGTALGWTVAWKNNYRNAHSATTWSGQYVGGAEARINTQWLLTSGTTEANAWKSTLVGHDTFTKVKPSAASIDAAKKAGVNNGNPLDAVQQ
Chain of Torsin-1A (Homo sapiens) (O14656 whole entry, looked up): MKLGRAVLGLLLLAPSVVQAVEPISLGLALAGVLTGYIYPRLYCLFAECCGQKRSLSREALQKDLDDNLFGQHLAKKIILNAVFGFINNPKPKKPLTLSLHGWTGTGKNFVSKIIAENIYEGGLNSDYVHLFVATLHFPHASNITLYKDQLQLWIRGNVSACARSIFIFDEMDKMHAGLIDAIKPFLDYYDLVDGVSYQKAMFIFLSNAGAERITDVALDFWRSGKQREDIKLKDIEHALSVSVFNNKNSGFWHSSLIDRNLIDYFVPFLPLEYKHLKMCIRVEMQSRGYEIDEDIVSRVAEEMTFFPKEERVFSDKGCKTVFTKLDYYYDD

Take `Cc1c(NC(=O)CC#N)c(=O)n(-c2ccccc2)n1C`: the composite z-score in test [1] is 0.0101; in test [6] it was -0.347; in [7], -0.179; in test [8], 0.362; in test [9] it was -0.0384; in test [10], 0.642. In addition, the z-score in test [2] was -2.39 (inactive); in test [3], -0.739 (inactive); in test [4], -0.671 (inactive); in test [5], -0.832 (inactive).

As for `Cc1ccc([C@H]2[C@H](C(=O)O)[C@H](Sc3ccccc3)[C@@H](C(C)C)N2S(=O)(=O)c2ccc(C)cc2)cc1`, the composite z-score in test [1] is 0.378; in [6], 0.93; in [7] it was -0.231; in test [8], 0.495; in [9], 0.612; in test [10] it was -0.861. The z-score in test [2] is -2.04 (inactive); in [3], 0.766 (inactive); in test [4] it was -0.676 (inactive); in [5] it was -0.728 (inactive).

As to `COC(=O)[C@@]1(Cc2ccc(OC)cc2)[C@H]2c3cc(C(=O)N(C)C)n(Cc4c(OC)[nH]cc(C)c4=O)c3C[C@H]2CN1C(=O)c1ccccc1`, the composite z-score is -0.0522 in test [1]; -0.0748 in [6]; 0.0882 in test [7]; 0.0857 in test [8]; 1.16 in [9]; -1.1 in [10]. Also, the z-score was -0.857 (inactive) in [2], 0.0281 (inactive) in test [3], -0.185 (inactive) in test [4] and 0.69 (inactive) in test [5].

For the compound `COC(=O)[C@@]1(Cc2ccc(OC)cc2)[C@H]2c3cc(C(=O)N4CCCC4)n(CCc4c[nH]c5cc(F)ccc45)c3C[C@H]2CN1C(=O)c1ccccc1`, the composite z-score in test [1] is 0.313; in test [6] it was 2.19; in [7] it was 0.636; in test [8], 0.188; in test [9], 1.25; in [10], 0.133. The z-score was -1.26 (inactive) in test [2], -0.0146 (inactive) in test [3], 0.773 (inactive) in test [4] and 0.199 (inactive) in test [5].

Turning to `COCC(=C=CC[C@H](O)c1ccc(OCCO)cc1)C[C@H](O)c1cc(Cl)cc(Cl)c1O`, the composite z-score in test [1] worked out at 0.635; in [6], 0.169; in [7], 0.0849; in test [8] it was 1.06; in test [9], 0.3; in test [10] it was 2.26. The z-score in [2] is -7.94 (inactive); in [3], -0.984 (inactive); in test [4], 11.1 (active); in test [5] it was 0.96 (inactive).

Regarding `C=CC[C@@]1(C(=O)NCC(O)CO)N=C(c2ccc(OCCCO)cc2)O[C@@H]1c1ccccc1N=[N+]=[N-]` (stereo not given in full), the composite z-score in test [1] was 0.147; in [6], 1.02; in test [7] it was 0.246; in test [8], 1.4; in [9], 1.48; in [10], -0.0776. For the same compound, the z-score in test [2] was -4.04 (inactive); in test [3] it was -0.281 (inactive); in [4], 0.573 (inactive); in test [5], -0.815 (inactive).

Regarding `COCCOC(=O)N1C(=O)[C@@]2(c3cc(C#CCCO)ccc31)[C@H](c1ccc(O)cc1)N1[C@H](c3ccccc3)[C@H](c3ccccc3)OC(=O)[C@H]1[C@@H]2C(N)=O`, the composite z-score is 0.453 in test [1]; -0.656 in test [6]; 0.0388 in test [7]; 0.553 in test [8]; 0.883 in [9]; 0.493 in test [10]. Besides, the z-score in test [2] is -0.209 (inactive); in test [3] it was 0.393 (inactive); in test [4], 0.48 (inactive); in test [5], 0.73 (inactive).

For `COc1cc2c(cc1O)C(C)N(Cc1cccc(OC(F)(F)F)c1)CC2` (stereo not given), the composite z-score was found to be 0.475 in test [1]; 0.395 in test [6]; 0.0528 in test [7]; 1.7 in test [8]; 1.91 in [9]; 0.204 in test [10]. Further, the z-score in [2] was -0.842 (inactive); in test [3] it was -0.334 (inactive); in test [4] it was 0.506 (inactive); in test [5], 1.66 (inactive).

As for `C=CCOC(=O)[C@@H]1[C@H]2C(=O)O[C@H](c3ccccc3)[C@H](c3ccccc3)N2[C@H](c2ccc(OCCOC(=O)[C@@H]3C[C@@H]4C(=O)NCC(=O)N4[C@@H]3c3cccc(OCCO)c3)cc2)[C@@]12C(=O)Nc1ccc(I)cc12`, the composite z-score in test [1] was 1.02; in [6], -0.0506; in test [7] it was 0.458; in [8], 1.56; in test [9], 1.17; in [10], 2.1. In addition, the z-score was 0.0025 (inactive) in test [2], -0.0754 (inactive) in test [3], -0.545 (inactive) in test [4] and -0.844 (inactive) in [5].

`CCN(CC)c1ccc(N2CC=CC34O[C@@H]5C=CCCOC(=O)C5[C@H]3C(=O)N(CCCCCO)[C@@H]4C2=O)cc1` (stereo not given in full): the composite z-score in test [1] was 0.0385; in test [6] it was -0.45; in test [7] it was 0.0173; in test [8], 0.846; in test [9] it was 0.307; in test [10], 0.16. The z-score in test [2] was -0.484 (inactive); in test [3], -0.947 (inactive); in test [4], 0.593 (inactive); in test [5] it was -0.686 (inactive).

On to `CCOC(=O)C[C@H]1[C@H](OC(=O)c2ccc(-c3ccccc3)cc2)[C@@H](NC(=O)Cc2ccc(OC)cc2)c2cc(OCCCO)ccc2N1C(=O)c1ccc2ccccc2n1`, for which the composite z-score was 0.163 in test [1]; 0.8 in [6]; -0.0468 in test [7]; 0.33 in test [8]; -0.0342 in [9]; -0.525 in test [10]. In addition, the z-score in test [2] is 0.429 (inactive); in [3] it was 0.26 (inactive); in test [4] it was -0.0529 (inactive); in test [5], -0.489 (inactive).

For the compound `CC(C)=CCCC(C)=CC(O)C1C=CC2C(=O)N(c3ccccc3)C(=O)C2N1Nc1ccccc1` (stereo not given), the composite z-score in [1] was 0.744; in test [6] it was 2.04; in [7] it was 0.596; in [8] it was 0.0777; in test [9], 0.253; in [10], 0.0068. For the same compound, the z-score in test [2] was 0.311 (inactive); in test [3], -0.786 (inactive); in test [4] it was 0.819 (inactive); in test [5], 1.7 (inactive).

As to `CC(C)CNC(=O)[C@@H]1c2ccccc2C(=O)N(Cc2cc(C(F)(F)F)cc(C(F)(F)F)c2)[C@H]1c1ccc(CO)cc1`, the composite z-score in [1] is -0.0674; in test [6] it was -0.674; in [7], 0.212; in test [8], -0.395; in [9], -0.537; in [10] it was -0.22. In addition, the z-score in [2] is -1.51 (inactive); in test [3], 0.788 (inactive); in test [4], -0.0512 (inactive); in test [5] it was -1.2 (inactive).

As for `C=C(CCCC)C(=O)CC[C@H](OC(=O)c1cccnc1)c1cccc(OCCO)c1`, the composite z-score is 0.54 in test [1]; 0.0158 in test [6]; -0.231 in test [7]; 0.524 in [8]; 0.186 in [9]; 1.12 in [10]. For the same compound, the z-score was -0.293 (inactive) in test [2], -0.0707 (inactive) in [3], 11 (active) in test [4] and 0.189 (inactive) in [5].

Consider `O=C1OCCC=C[C@H]2OC34C=CCN(c5ccc6ccccc6c5)C(=O)[C@H]3N(CCCCCO)C(=O)[C@@H]4C12` (stereo not given in full), for which the composite z-score is -0.288 in test [1]; 0.136 in [6]; -0.0471 in test [7]; 0.592 in [8]; 1.8 in test [9]; 0.157 in [10]. The z-score in test [2] is 0.0855 (inactive); in [3], -1.17 (inactive); in test [4], 0.0645 (inactive); in test [5], -0.206 (inactive).

For the compound `CCOC(=O)C[C@H]1[C@H](OC(=O)c2ccc(C(=O)c3ccccc3)cc2)[C@@H](NC(=O)C2CCCCC2)c2cc(OCCCO)ccc2N1C(=O)c1ccccc1`, the composite z-score in test [1] amounted to 0.177; in test [6], 0.767; in test [7] it was 0.58; in test [8], 0.342; in [9], 0.358; in [10], 1.31. The z-score in test [2] is -0.361 (inactive); in [3], 0.441 (inactive); in [4] it was 2.06 (inactive); in [5], -0.0298 (inactive).

Take `COCCOC(=O)N1C(=O)[C@@]2(c3cc(C#CCCO)ccc31)[C@H](C(=O)NC[C@H](O)c1ccccc1)[C@H]1C(=O)O[C@H](c3ccccc3)[C@H](c3ccccc3)N1[C@@H]2c1ccc(O)cc1`: the composite z-score in [1] was 0.0418; in test [6] it was 0.276; in test [7] it was -0.0136; in [8], 0.581; in test [9], 1.12; in test [10] it was 1.79. Moreover, the z-score is -0.612 (inactive) in test [2], -1.16 (inactive) in [3], -1.29 (inactive) in test [4] and -0.201 (inactive) in test [5].

Take `COc1ccc(C(O)C2C=CC3C(=O)N(C)C(=O)C3N2Nc2ccccc2)cc1OCc1ccccc1` (stereo not given): the composite z-score in test [1] is 0.0512; in [6], 0.863; in test [7] it was 0.0528; in test [8] it was 0.155; in test [9], 0.992; in test [10], -0.237. The z-score was 0.142 (inactive) in test [2], -0.292 (inactive) in test [3], 1.21 (inactive) in [4] and -0.389 (inactive) in test [5].
